Reference: the supplement of paper PMC6555819

Assays:
Assay in all cases: PBM binding z-score (relative to random genomic background probes); higher = stronger binding; sequences stand for … in GC…GCGATTGACAGCGTAGAATGAAGG
[1] = system: RARb homodimer (NR concentration 270 nM)
Summary of the method: (§1)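 Random background probes are the reference for binding z-scores. These scores derive from regression-normalized fluorescence on custom Agilent 4×180K protein-binding microarrays incubated 1 h with ligand-free nuclear receptor dimers. Binding was detected with antibodies against each partner (one per run).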

[2] = system: RARg:RXRa (NR concentration 270 nM, RXRa partner concentration 90 nM)
Summary of the method: as §1

[3] = system: RARg homodimer (NR concentration 270 nM)
Summary of the method: as §1

[4] = system: RXRa DBDmut IVT, anti-RXR (DBD mutation: RXRa K156A/R161A, NR concentration 90 nM)
Summary of the method: as §1

[5] = system: RXRa homodimer (NR concentration 180 nM)
Summary of the method: as §1

[6] = system: THRa:RXRa (NR concentration 90 nM, RXRa partner concentration 90 nM)
Summary of the method: as §1

[7] = system: THRa homodimer (NR concentration 90 nM)
Summary of the method: as §1

[8] = system: VDR homodimer (NR concentration 270 nM)
Summary of the method: as §1

Sequence | PBM binding z-score [1] | PBM binding z-score [2] | PBM binding z-score [3] | PBM binding z-score [4] | PBM binding z-score [5] | PBM binding z-score [6] | PBM binding z-score [7] | PBM binding z-score [8]
AATACAGGGTCACTAGGCCTGAGTAGGTACGAAT | 3.04 | 4.82 | 4.35 | 2.53 | 5.28 | 3.13 | 0.975 | 1.81
TCTTGTATATCAGCAGGTTAAGAAAGCTGGCCAA | 0.756 | 0.511 | 0.266 | 1.05 | 0.75 | 0.759 | 0.0914 | 0.143
TCATATAGGTAAACAGGTGAAAGCCCGTAAGTTA | 0.749 | 0.546 | 0.364 | 1.2 | 1.64 | 0.571 | 0.487 | -0.138
TGTCAAAGTTCAAAGGTAAAGTAAGTATCCACAC | 3.74 | 6.33 | 6.06 | 4.16 | 7 | 3.08 | -0.134 | 3.53
GCGACTGGGGCAAAGCAGGTTACCATGAGGTTGG | 1.2 | 0.634 | 0.674 | -0.402 | 0.455 | 2.99 | -0.00664 | -0.385
CGAACTAGGCCAGAACAGGACAGTGAAGGATGAT | 0.156 | 0.158 | 0.409 | 0.019 | 0.291 | 0.634 | -0.576 | -0.245
CCTACCAGGCCAATCTGGGTCACTCAAGGCTTGA | 2.5 | 1.37 | 1.64 | -0.157 | 1.01 | 3.84 | 1.34 | 0.435
